Source: PubChem BioAssay AID1220 (Sanford-Burnham Center for Chemical Genomics, 2008)
Values joined by “and” are separate entries in the source; they are usually repeats but may differ in a detail not shown here. Equal entries are not always repeated. Among all 190,000 compounds or so, about 1,300 (0.68%) were called active. No stated cut-off is given here; in the data, active means inhibition above about 50%; inactive means the rest. The list comes from a sample in which actives are over-represented; it also holds similar structures and randomly drawn compounds.

target: Mannose-6-phosphate isomerase (Homo sapiens) (UniProt P34949); assay: MPI inhibition at elevated mannose 6-phosphate – biochemical, fluorescence intensity, high mannose 6-phosphate, primary screen (AID 1220); details: recombinant PMI enzyme, coupled fluorescence intensity; at 20 µM; active compounds read high
Sequence (P34949 whole entry, looked up): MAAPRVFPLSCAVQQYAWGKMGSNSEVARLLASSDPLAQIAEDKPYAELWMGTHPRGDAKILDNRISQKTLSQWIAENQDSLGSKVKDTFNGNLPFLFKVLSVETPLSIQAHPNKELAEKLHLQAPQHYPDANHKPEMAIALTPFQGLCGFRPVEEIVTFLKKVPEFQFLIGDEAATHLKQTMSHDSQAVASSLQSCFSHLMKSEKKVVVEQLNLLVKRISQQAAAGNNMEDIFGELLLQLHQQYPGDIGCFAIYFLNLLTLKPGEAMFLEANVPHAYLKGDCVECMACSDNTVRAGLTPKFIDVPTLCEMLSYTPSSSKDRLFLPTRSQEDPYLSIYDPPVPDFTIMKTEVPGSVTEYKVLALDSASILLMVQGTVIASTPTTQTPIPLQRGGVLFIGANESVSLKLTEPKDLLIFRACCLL

Structure (SMILES)	inhibition
O=C(Cn1ccc([N+](=O)[O-])n1)N1CCc2ccccc21	6.2% (inactive)
CCOc1ccc2noc3c2c1C(=O)c1ccccc1-3	19% (inactive)
CCc1nc(Nc2ccc3c(c2)OCO3)c2oc3ccccc3c2n1	23% (inactive)
CCCC(=O)Nc1cc(OC)c(NC(=O)NC2CCCCC2)cc1OC	51.8% (active)
COC(=O)C(C(C)=O)C1=C/C(=N\S(=O)(=O)c2ccc(C)cc2)c2ccccc2C1=O (centres undefined)	18% (inactive)
CNC(=S)N(Cc1ccco1)Cc1cc2cc3c(cc2[nH]c1=O)OCCO3	52.2% (active)
CC(C)(C)P(=O)(CO)c1ccccc1 (centres undefined)	1.7% (inactive)
COc1cccc2c(=O)c3cccc(N)c3[nH]c12	65.6% (active)
COC1CCCN(Cc2cn(C)nc2-c2ccc(Oc3ccccc3)cc2)C1 (centres undefined)	8.1% (inactive)
O=C(COC(=O)c1ccncc1)Nc1cc(Cl)ccc1Cl	93.2% (active)
COc1cc(OC)nc(Oc2ccccc2C(=O)Oc2cccc(C)c2)n1	7% (inactive)
CCC(C)NC(=O)CO/N=C/c1ccc(C(=O)OC)cc1 (centres undefined)	23.9% (inactive)
Cc1ccc(NC(=S)N(Cc2ccco2)C2CCN(C(C)C)CC2)cc1	-8.2% (inactive)
CCOC(=O)c1ccc(NC2OC(=O)c3ccccc32)cc1 (centres undefined)	-0.5% (inactive)
COCCN(CCOC)c1nc(N)c2c(N)nc3c(c2c1C#N)CC(=O)N3Cc1ccc(Cl)cc1	25.1% (inactive)
CNC(=S)Nc1cccc2[nH]ncc12	2.6% (inactive)
Fc1ccccc1NC(=S)Nc1cccc2cnccc12	9.4% (inactive)
O=c1n(-c2ccc(Br)cc2)cnn1-c1ncccc1[N+](=O)[O-]	-0.4% (inactive)
OCCCc1cn(-c2ccccc2)c2ccccc12	-13.6% (inactive)
O=C(NC(=S)Nc1ccc2ncccc2c1)c1ccccc1	55.9% (active)
Cc1ccsc1/C=N/NC(=O)c1cc(-c2ccncc2)nc2ccccc12	-9.2% (inactive)
Cc1ccc(S(=O)(=O)/N=C2/C=C(Sc3ncn[nH]3)C(=O)c3ccccc32)c(C)c1	92.7% (active)
COc1ccc(-c2cn(-c3cccc(C)c3)c(=O)[nH]2)cc1OC	-94.8% (inactive)
Cc1ccc(NC(=O)CSc2nc(N)c(-c3ccccc3)c(=O)[nH]2)cc1Cl	-0.7% (inactive)
O=C(O)CSc1nnc(-c2ccncc2)n1CCc1ccccc1	-5.1% (inactive)

Structure (SMILES)	inhibition
COc1ccc(CN2CCNC(=O)C2CC(=O)N2CCCCO2)c(OC)c1 (centres undefined)	27.5% (inactive)
CC(=O)c1c(C)[nH]c(C(=O)N2CCc3ccccc3C2)c1C	12.7% (inactive)
Cc1cc(F)ccc1N1CCC(N2CCN(CCC(C)C)C(CCO)C2)CC1 (centres undefined)	4.2% (inactive)
Cc1ccc(S(=O)(=O)N2CCOCC2)cc1C(=O)Nc1ccccn1	4.2% (inactive)
CCOC(=O)c1ccccc1N=N/C(C(C)=O)=C(/C)O	3.4% (inactive)
Cc1ccsc1C=Nc1ccc(O)cc1	45.3% (inactive)
COc1ccc(CN2CCN(C(=O)CC(C)C)CC2)cc1OC	-3.1% (inactive)
Nc1nonc1-n1nnc(C(=O)O)c1-c1cccs1	0.4% (inactive)
Cc1c(OCC(F)(F)F)ccnc1CS(=O)c1nc2ccccc2[nH]1 (centres undefined)	4.7% (inactive) and 13.1% (inactive)
CCOC(=O)N1CCN(Cc2ccccn2)CC1	-7.5% (inactive)
CC(C)N1C(=O)S/C(=C/c2ccc(Sc3nc4ccccc4[nH]3)o2)C1=O	13.6% (inactive)
COc1cc2cnc(Cl)nc2cc1OC	54.8% (active)
CCc1nn(CC(=O)Nc2ccc(Br)c(C)c2)c(=N)s1	-9.2% (inactive)
O=C(NCc1cccnc1)NC1CCCN1S(=O)(=O)c1ccc(Cl)cc1 (centres undefined)	-3.5% (inactive)
CCOc1ccccc1NC(=O)C1CCN(S(=O)(=O)c2c(C)noc2C)CC1	2.7% (inactive)
Cn1c(C(=O)N2CCCc3ccccc32)cc2sccc21	-3.3% (inactive)
CCOC(=O)c1cc2cc3ccccc3cc2[nH]1	53.2% (active)
CCCCCCn1c(=O)[nH]c2nc3cc(N)c(C)cc3nc2c1=O	49.7% (inactive)
O=[N+]([O-])c1ccc2cn[nH]c2c1	1.3% (inactive)
CCN(CC)c1ccc(NS(=O)(=O)c2ccc3c(c2)oc(=O)n3C)c(C)c1	23.7% (inactive)
c1ccc(OCCCc2nc(-c3cccnc3)no2)cc1	-2.4% (inactive)
Cc1ccc(OCCN(C)C(=O)CC2C(=O)NCCN2CC(C)(C)C)cc1 (centres undefined)	41.2% (inactive)
O=c1[nH]c2ccc(Cl)cc2c(O)c1Cc1ccccc1	3.4% (inactive)
CC1(C(=O)NC2CCCCCCC2)CCC(=O)N1CCN1CCOCC1 (centres undefined)	-8.6% (inactive)
O=[N+]([O-])c1cc(-c2ccc(C(=S)N3CCOCC3)o2)ccc1Cl	61% (active)

Structure (SMILES)	inhibition
COc1ccc(CCn2c(=O)[nH]c3cc(C(=O)NCCc4ccccc4)ccc3c2=O)cc1OC	-2.6% (inactive)
Cc1cccc(N=Cc2[nH]c3ccc(Br)c(Cl)c3c2O)c1	-1.9% (inactive)
CCOc1cc(NC(=S)NCC2CCCO2)c(OCC)cc1NC(=O)c1ccccc1C (centres undefined)	5.7% (inactive)
COCCN(C(=O)CSc1nnc(-c2ccccc2F)n1C)c1c(N)n(Cc2ccccc2)c(=O)[nH]c1=O	-3.1% (inactive)
COc1oc(-c2ccccc2C)nc1C(F)(F)F	1.8% (inactive)
Nc1ccc(NC(=O)c2ccco2)c(Cl)c1	-1.2% (inactive)
Cc1cc(C)n(CCN(C)c2nc3nonc3nc2NC2CC2)n1	14.8% (inactive)
CCOc1ccc(CCNC(=O)COC(=O)c2cccnc2OCC)cc1OCC	14.4% (inactive)
COc1ccc(CCNC2CC(=O)N(CCc3ccc(OC)c(OC)c3)C2=O)cc1OC (centres undefined)	1.6% (inactive)
COc1ccc(CC(=O)Nc2ccccc2C(=O)N2CCOCC2)cc1	5.3% (inactive)
COc1cc(SC)ccc1C(=O)Nc1ccc(Cl)cn1	2.4% (inactive)
Cn1c(=O)c2c(nc(SCC(=O)Nc3ccccc3)n2C)n(C)c1=O	6.1% (inactive)
CCc1nnc(NC(=O)CN2C(=O)c3ccccc3C2=O)s1	-2.7% (inactive)
COc1cccc(CNC(=S)Nc2cc(C)cc(C)c2)c1	4.2% (inactive)
COc1cc2c(C#N)c(N3CCN(c4ccccc4OC)CC3)nc(N)c2c(N)n1	54% (active)
O=C(N/N=C/c1c[nH]c2ccccc12)c1ccn(Cc2ccc(Cl)cc2)n1	1.6% (inactive)
COc1cc(/C=C(\C#N)c2nc3ccccc3s2)cc([N+](=O)[O-])c1O	71.2% (active)
Fc1ccc2nc(C3CCCCN3Cc3nc(CC4CC4)no3)[nH]c2c1 (centres undefined)	53.6% (active)
COc1cc(CN2CCN(Cc3ccc(C)cc3)C(CCO)C2)cc(OC)c1O (centres undefined)	61.9% (active)
COc1ccccc1CNC(=O)c1c(N)n(CCCN2CCOCC2)c2nc3ccccc3nc12	52.5% (active)
Clc1ccc(C2=NCCN2)cc1	1.4% (inactive)
C=CCNc1nc(-c2c(C)nc3sccn23)cs1	55.2% (active)
Cc1nn(-c2ccccc2)c2[nH]c(=O)c(CNc3ccc4c(c3)OCCO4)cc12	54.2% (active)
C=CCNC(=S)NNC(=O)c1cccn(Cc2ccc(Cl)cc2Cl)c1=O	-10.6% (inactive)
O=C(O)CNC(=O)CC1S/C(=N/N=C2/NC(=O)CS2)NC1=O (centres undefined)	29.5% (inactive)

Structure (SMILES)	inhibition
COC(=O)Cc1ccc2oc(-c3cccnc3)nc2c1	1.9% (inactive)
Cc1c(/C=N\NC(=O)c2ccc(F)cc2)cnn1C	9.7% (inactive)
Cc1c(Nc2cc(N3CCOCC3)c3nonc3c2[N+](=O)[O-])c(=O)n(-c2ccccc2)n1C	27.1% (inactive)
CN(Cc1nccn1C)C(=O)CC1C(=O)NCCN1CC(c1ccccc1)c1ccccc1 (centres undefined)	25.1% (inactive)
Cc1cc2nc(CS(=O)(=O)c3ccccc3)cc(=O)n2[nH]1	0.1% (inactive)
CCCCC/C=N\NC(=O)Cc1ccc([N+](=O)[O-])cc1	-6.9% (inactive)
Cc1ccc2cc(CCNC(=O)Cc3cccs3)c(=O)[nH]c2c1	-0.6% (inactive)
COc1cc(OC)c(OC)cc1CN1CCN(Cc2ccc(SC)cc2)CC1	10.2% (inactive)
COC(=O)C1=C2SC(C)C(=O)N2C(N)=C(C#N)C1c1ccc(OC)c(OC)c1 (centres undefined)	51.3% (active)
COc1cc(C(c2oc(CO)cc(=O)c2O)c2oc(CO)cc(=O)c2O)cc(OC)c1OC	-11.4% (inactive)
CCNc1nc(Oc2ccc(C(=O)OCC)cc2)nc(N2CCOCC2)n1	10% (inactive)
Cc1ccc2nc(N3CCN(c4ccccc4F)CC3)c(C=O)c(=O)n2c1	19.9% (inactive)
COc1cccc(CN2CCNC(=O)C2CC(=O)NCc2cn3ccccc3n2)c1OC (centres undefined)	7.8% (inactive)
COc1cc(C)c(Cl)cc1S(=O)(=O)NCCCN1CCOCC1	2% (inactive)
Cc1nc2ccc(NC(=O)c3cc(S(=O)(=O)N4CCOCC4)ccc3C)cc2s1	5.6% (inactive)
N#CC1=C(N)Oc2cc(O)ccc2C1c1cccs1 (centres undefined)	10.1% (inactive)
Cn1ncc(N=Cc2ccccc2O)c1C(=O)Nc1ccccc1	16.9% (inactive)
CCCCC(=O)Nc1ccc(NC(=S)NC(=O)c2cccs2)cc1OC	14.4% (inactive)
Cc1ccc(N=c2ssnc2Cl)cc1	49.8% (inactive)
O=C(NCCCCCCNC(=O)C1CCCC1)C1CCCC1	-0.9% (inactive)
Cc1ccc2cccc(N)c2n1	56.5% (active)
Cc1cc2ccccc2n1CCNC(=O)C(C)Oc1ccccc1 (centres undefined)	5.6% (inactive)
Cc1nn2c(c1-c1ccc(Cl)cc1)N=C(c1ccco1)CC2c1ccccc1 (centres undefined)	0.1% (inactive)
COc1ccc2c(c1)CC/C(=C\c1ccc(OC)c(Cn3cccn3)c1)C2=O	21.7% (inactive)
